From the supplement of paper PMC6555819

tested on: VDR:RXRa (NR concentration 270 nM, RXRa partner concentration 90 nM); assay: PBM binding z-score (relative to random genomic background probes); higher = stronger binding; sequences stand for … in GC…GCGATTGACAGCGTAGAATGAAGG
Protocol: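 Protein-binding microarray (Agilent 4x180K custom design, double-stranded 60-nt probes: 5' GC cap, 34-nt variable region, 24-nt constant primer region; full probe sequence given). Purified or IVT nuclear receptor:RXRα heterodimers (3:1 NR:RXRα, mostly 270:90 nM) or homodimers were incubated for 1 h in PBS with 2% milk and no ligand, then detected with Alexa488 antibodies. Fluorescence from o1-orientation probes (~5 replicates averaged) was converted to z-scores against 500 random hg19 background probes. Variable regions are seed direct-repeat (DR0–DR5) sites, all their single-nucleotide variants and half-site ablations.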

Row | Sequence | PBM binding z-score
1 | ATATGTTGGTTAAGGGTCATTCAGGTTGGTTCGC | 5.55
2 | TCTCGGAGGACACGAAAGGTCAGAGGTCGACATC | 4.52
3 | CCGACTGGGGCATAAGGTTGCCATAAGCCAGCCC | -0.377
4 | CTCGAAAGGTCGGTTGAGGAGAGTATACGGATAA | 0.954
5 | TCTGCTTGGTCAGTTGGTCAGCTAACGAGCTGCC | -0.451
6 | CCTCGGAGGACAATAGGAGGTCAGAGCTGCCAGA | 1.51
7 | GGAATGAGGGCAAGTTGATAGCAGAGTTTGATGG | 1.18
8 | CAAACTAGATCACGAAAGGTCAAAGTCGAATGAC | 4.79
9 | TCTATTAGTTTAAGGGCAACCGACGAGTCCGTTT | 1.61
10 | TCTTGTACATCAACAGGAGGTTAAGAAAGATCGA | 0.977
11 | ACTATTAGTTGACTTAGGTCAACCGATACGACGC | 2.42
12 | TCTTGTAGATCAAAGGTTAACAAAGCCGAAGCCT | 2.09
13 | TCTGCTAGGTCAACGATGTTCAGCTAATCTGCTA | 1.67
14 | TGTCAAAGTTGAAAGGTAACGTAAGTATCCACAC | 0.996
15 | TCTCGGAGGACACGAAGGTCATAGCTTTCCAGAG | 4.04
16 | GCTGCTAGATCAGGTTGGTCAGCTAACGGGTACG | -0.639
17 | CGAACTAGGTAATCCAGGACAGTGAATACATTGA | 0.209
18 | CCTACTTGGCCATCAGGTCATTGATATCAACGTT | 2.12
19 | TCATATAGGTAAATAGGTGAAAGTCCGTAAGTTA | 1.25
20 | CAAACTAGGTCACAGAGGTCAAAGACCGTGCGTA | 7.76

Row | Sequence | PBM binding z-score
21 | GCTAGCAGGCCATTTGGGTCATTCAATGACGGGC | 1.56
22 | CCAGACAGGTGAGATGGTAACTCAGCCTCGATTA | -0.293
23 | CCGACTGGGGCAGAAAGGTTACTATACCATCCGG | 0.555
24 | CCTAGTTGGTCAACGTCACACACGCTATAGGTAC | 0.309
25 | ACAGACAGGTGAGTGAAGGTAACTCAACTGGACG | -0.232
26 | CCTACTGGGCCATCAGGGCATTGATATCAACGTT | -0.589
27 | CCTAGTTGGTCAAGGGCACACACGCTATAGGTAC | 0.813
28 | ATCTCTAGGTAAAAGTTCCGTGAATCCCGAGGAT | -0.0559
29 | ACTATTAGGTGAGACGAGGGCAACCGATAGGTTG | 1.77
30 | AGAACGAGGGCACGCTGGGTTGATAGCAGAGTAG | 2.53
31 | ATCTATAGGTAAAAGTTCAGTGAATCCCGAGGAT | 1.28
32 | GCTCGGTGGACAAGGTCAGAGCTTTGTCCGTAGA | 1.48
33 | ATATCTAGGTAACCAAGTTCAGTGAATGCCGAAC | 3.97
34 | CTCGAAAGGTCGTGCTCAGGTGAGTGTACCAAAC | 3.44
35 | ATCTCTAGGTAACTAAGTTCAGTGAATGCCGAAC | 4.26
36 | TGTCCAAGTTCAAAGGTAACGTAAGTATCCACAC | 4.6
37 | CCTAGCAGGTCAATCTGGGTCACTCAAGGCTTGA | 4.94
38 | AGAATGAGGTTAAGATAAGGGAAACAGAATACAT | 1.62
39 | TTTAGCAGGCCAGAGGGTCACTCAAGAGGTACGG | 1.55
40 | TCTTGTAGATCAAGCAGGATAAGAAAGCCTGAGT | 0.405
